ATXN2 expr inh – Primary qHTS for Inhibitors of ATXN expression; HEK-293 ATXN2-luciferase reporter, luminescence, 24 h; Potency, µM (top dose mostly 57 µM), most hits filed as inhibitors; 360,000 compounds, 0.72% hits; AID 1745845, 2022; further: nearly all actives have a fitted effect of over 55% in size
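qHTS (up to 57 uM final) was run with 24 h compound exposure of reporter cells at 37 °C. Each well was multiplexed: SteadyGlo luminescence measured ATXN2-luciferase expression after a fluorogenic Gly-Phe-AFC viability readout (25 uM final).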
TGFb inhibitor – qHTS for Inhibitors of TGF-b | Potency, µM (titrated, usually from 46.1 µM), usual class: inhibitors | 410,000 compounds, 1.2% hits | HepG2 CAGA-GFP TGF-b/SMAD3 reporter, GFP fluorescence, 18 h; TGF-beta stimulated, 500 pg/mL final; further: nearly all actives have a fitted effect of over 65% in size
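Per well, imaged GFP fluorescence of HEPG2 CAGA-GFP cells gives the signal; cells get compound, then TGF-beta (500 pg/mL final), 18 h at 37 degrees C; %Activity versus -TGF-beta and +DMSO controls.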
HepG2 tox – qHTS for Inhibitors of TGF-b: Cytotox Counterscreen; AID 588856, 2011; HepG2 CAGA-GFP viability, ATP luminescence, 18 h; 410,000 compounds, 0.76% hits; Potency, µM (highest dose often 46.1 µM), hits mostly cytotoxic
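CellTiter-Glo luminescence gave cytotoxicity after 18 hours at 37 degrees C. The cells were HepG2 CAGA-GFP in 1% FBS DMEM, stimulated with 500 pg/mL TGF-beta after compound addition. %Activity was normalised to no-cell wells (complete cell-killing) and DMSO (no toxicity), and curves were fitted and classified.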
IL1B secr inh – qHTS for Inhibitors of Inflammasome Signaling: IL-1-beta AlphaLISA Primary Screen. 360,000 compounds, 4.7% hits. THP-1 LPS/ATP IL-1B secretion, AlphaLISA, 16 h; active compounds read low. activity change, % at 57.5 µM. AID 743279, 2014; in the data active means activity change below about -50%; inconclusive means mostly about -30% to -49%
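Secreted IL-1B measured by AlphaLISA bead assay after 16 h compound exposure of THP-1 cells; compounds (final up to 57.5 uM) added 1 h before LPS (250 ng/mL) and ATP (1.25 mM) stimulation; lower signal means less secretion.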
ATXN viability – Viability Counterscreen for Primary qHTS for Inhibitors of ATXN expression; 400,000 compounds, 0.49% hits; S2 cells (HEK-293 line with an ATXN2-luciferase reporter) viability, CellTiter-Fluor protease fluorescence, 24 h; Potency, µM (titrated, usually from 56.7 µM), hits mostly cytotoxic; AID 651635, 2014; further: nearly all actives have a fitted effect of over 40% in size
Of the large screens only hits and unclear results are named; the others gave an inactive call; ! = repeats disagree. In the library only some 5.7% were active in any assay of this set; here they are far more common. Unless noted, the call rests on the fitted dose curve; in most records, active means well fitted curve in the direction sought with a large enough effect; inconclusive means small, poorly fitted or top-dose-only effect, or another doubt; inactive means no such curve, though single readings can be large; an effect the other way counts as inactive or inconclusive.

COc1ccc(NC(=O)C#Cc2ccccc2)cc1OC	IL1B secr inh -70.8
CCc1cccc(NC(=O)CCNS(=O)(=O)c2ccc3c(c2)CCN3C(C)=O)c1	none (no result: IL1B secr inh)
CCOc1ccc(NC(=O)c2c(NCc3sccc3C)sc3c2CCCCC3)cc1	TGFb inhibitor inconclusive (no result: ATXN2 expr inh, IL1B secr inh, ATXN viability)
COc1ccc(OCc2ccc(-c3nc(C#N)c(NCc4cccnc4)o3)o2)cc1	none (no result: IL1B secr inh)
COc1ccc(CNC(=O)C2CCCN(c3nnc(C)c4c(C)n(-c5ccc(C)cc5)nc34)C2)cc1 (stereo unspecified)	TGFb inhibitor inconclusive, ATXN viability inconclusive (no result: IL1B secr inh)
Cc1ccc(C)c(N2CCN(C(=O)c3c(C)oc4nc(C)nc(N5CCOCC5)c34)CC2)c1	none (no result: ATXN2 expr inh, IL1B secr inh, ATXN viability)
COc1ccc(/C=N/NC(=O)c2cc(C(C)(C)C)[nH]n2)cc1COc1ccc(F)cc1F	TGFb inhibitor inconclusive, IL1B secr inh -77.0
O=C(/C=C/c1cccc([N+](=O)[O-])c1)n1cnc2ccccc21	ATXN2 expr inh inconclusive, TGFb inhibitor inconclusive, IL1B secr inh -68 (no result: ATXN viability)
COc1ccccc1OCCn1c(C(C)Oc2ccccc2)nc2ccccc21 (stereo unspecified)	TGFb inhibitor 11.2µM (no result: IL1B secr inh)
O=C(Cn1cc(S(=O)(=O)Cc2ccccc2Cl)c2ccccc21)Nc1cccc(C(F)(F)F)c1	TGFb inhibitor inconclusive, HepG2 tox 16µM (no result: ATXN2 expr inh, IL1B secr inh, ATXN viability)
O=C1CCCc2c(O)cccc21	none (no result: TGFb inhibitor, HepG2 tox, IL1B secr inh)
Cc1ccc(N2C(=O)CCSC23C(=O)N(Cc2ccc(F)cc2)c2ccccc23)cc1 (stereo unspecified)	TGFb inhibitor inconclusive (no result: ATXN2 expr inh, IL1B secr inh, ATXN viability)
O=C(Cn1c(-c2cccs2)cc2ccccc21)N1CCN(c2ccc(F)cc2)CC1	none (no result: IL1B secr inh)
Cc1cc(NC(=O)COc2ccccc2C)ccc1NC(=O)c1ccco1	none
CCc1cc[n+](CC(=O)c2ccc(F)cc2)cc1C(=O)O	none (no result: ATXN2 expr inh, IL1B secr inh, ATXN viability)
CCc1ccc(/C=C2\SC(=S)N(CCCC(=O)N3CCN(C)CC3)C2=O)cc1	TGFb inhibitor inconclusive, IL1B secr inh -55.3, ATXN viability inconclusive (no result: ATXN2 expr inh)
COc1ccc(OC)c(/C=N\NC(=O)c2ccc(-c3ccccc3)cc2)c1	none
Cc1ccc(CN2CCOc3ccc(C(C)(O)COc4ccccc4)cc3C2)o1 (stereo unspecified)	none (no result: ATXN2 expr inh, TGFb inhibitor, HepG2 tox, IL1B secr inh)
Cc1nc(C(=O)N2CCc3c([nH]c4ccccc34)C2c2ccccn2)cs1 (stereo unspecified)	none
COc1cccc(CNC(=O)c2c(OC)cc(=O)n3c2CCN(C(=O)c2cc(F)cc(F)c2)CC3)c1	none (no result: ATXN2 expr inh, TGFb inhibitor, HepG2 tox, IL1B secr inh)
CC(=O)Nc1ccc(S(=O)(=O)N2CCN(c3ccc(C)c(C)c3)CC2)cc1	none (no result: IL1B secr inh)
CCOC(=O)c1ccc(N2C(=O)c3n[nH]c(-c4ccco4)c3C2c2ccc(F)cc2)cc1 (stereo unspecified)	ATXN2 expr inh inconclusive, TGFb inhibitor inconclusive, HepG2 tox 22.4µM, ATXN viability inconclusive (no result: IL1B secr inh)
CS/C(=C\[N+](=O)[O-])Nc1ccc(F)cc1	none
CC(=O)OC[C@H]1O[C@@H](OC(C)=O)[C@H](OC(C)=O)[C@@H]1OC(C)=O	none (no result: TGFb inhibitor, HepG2 tox, IL1B secr inh)
CC1CCc2nc(NC(=O)CN3CCN(Cc4ccc5c(c4)OCO5)CC3)sc2C1 (stereo unspecified)	TGFb inhibitor inconclusive, IL1B secr inh inconclusive
CC(=O)Nc1ccccc1-c1nc(CNC(=O)c2cc(C)ccc2C)c(C)o1	none (no result: ATXN2 expr inh, TGFb inhibitor, HepG2 tox, IL1B secr inh)
CN(CC(=O)Nc1cccc(F)c1)C(=O)/C=C/c1ccc(Br)s1	none
Cc1ccc(NC2=C(N3CCOCC3)C(=O)c3ccccc3C2=O)cc1	ATXN2 expr inh inconclusive, TGFb inhibitor inconclusive, IL1B secr inh -100, ATXN viability inconclusive
CCN(CC)c1ccc(NC(=O)Cn2nc(C)n3cccc3c2=O)c(C)c1	none (no result: ATXN2 expr inh, IL1B secr inh, ATXN viability)
c1ccc(-c2ccc(C3=Nn4c(Cn5nnc6ccccc65)nnc4SC3)cc2)cc1	TGFb inhibitor inconclusive, IL1B secr inh -57.2, ATXN viability inconclusive
N#C/C(=C(/O)COC(=O)CCC1CCCCC1)c1nc2ccccc2[nH]1	ATXN2 expr inh inconclusive, IL1B secr inh -85, ATXN viability inconclusive
COc1ccccc1CNC(=O)Cn1c(-c2cccs2)cc2cc(F)ccc21	none (no result: IL1B secr inh)
CN(C)CCCN(C(=O)c1ccc(S(=O)(=O)N2CCOCC2)cc1)c1nc2ccc(F)cc2s1	ATXN viability inconclusive
Cc1cccnc1C(NC(=O)C1CCN(CCOc2ccc(Cl)cc2Cl)CC1)c1ccc(Cl)cc1 (stereo unspecified)	ATXN2 expr inh 20µM, TGFb inhibitor inconclusive, IL1B secr inh inconclusive, ATXN viability 25µM
COc1ccccc1-c1sc2ccccc2c1-c1ccc(OCCN2CCCCC2)cc1	TGFb inhibitor inconclusive, HepG2 tox 11.2µM (no result: ATXN viability)
CCc1ccc(NC(=O)CC2C(=O)N(c3cccc(OC)c3)C(=O)N2C2CCCC2)cc1 (stereo unspecified)	none (no result: ATXN2 expr inh, IL1B secr inh, ATXN viability)
CCOc1ccc(NC(=S)NNC(=O)c2ccc(Br)cc2)cc1	IL1B secr inh -64
CCc1nc2ccc(C(=O)N3CCN(c4ccccc4)CC3)cn2c1N(C)CCCc1ccccc1	TGFb inhibitor inconclusive, HepG2 tox 16µM, ATXN viability inconclusive
COc1ccc2c(c1)CC/C(=C\c1ccc(OC)c(Cn3cccn3)c1)C2=O	TGFb inhibitor inconclusive, IL1B secr inh -52, ATXN viability inconclusive
CC(C)CCn1c(SCc2cccc(F)c2)nc2ccsc2c1=O	TGFb inhibitor inconclusive (no result: ATXN2 expr inh, IL1B secr inh, ATXN viability)
COc1ccc2c(-c3ccc(OCCN4CCCCC4)cc3)c(-c3ccccc3OC)sc2c1	ATXN2 expr inh inconclusive, TGFb inhibitor inconclusive, HepG2 tox 12.6µM (no result: ATXN viability)
O=S(=O)(Nc1ccc(N=Nc2ccccc2)cc1)c1ccccc1	ATXN2 expr inh inconclusive, TGFb inhibitor inconclusive, IL1B secr inh -88, ATXN viability inconclusive
CCCCOc1ccc(Cc2cnc(N)nc2N)cc1	IL1B secr inh -55
CN(C)CCCn1c2c3ccccc3ccc2c2oc(=O)c3ccccc3c21	ATXN2 expr inh inconclusive, TGFb inhibitor 8.9µM, HepG2 tox 10µM!, IL1B secr inh -100, ATXN viability inconclusive
O=C(Nc1ccccc1NC(=O)NC1CCCCC1)NC1CCCCC1	ATXN2 expr inh 20µM, IL1B secr inh -69, ATXN viability inconclusive
CCOC(=O)c1cccc(NC(=O)NC(C)c2c(-n3cccc3)sc3c2CCN(C)C3)c1 (stereo unspecified)	TGFb inhibitor inconclusive (no result: ATXN2 expr inh, IL1B secr inh, ATXN viability)
O=C(C[C@H]1C[C@H](C(=O)N2CCOCC2)[C@@]2(CCC3CCCC3)c3[nH]c4ccc(Cl)cc4c3CCN2C1=O)NCCCn1ccnc1	ATXN2 expr inh inconclusive, TGFb inhibitor 11.2µM, IL1B secr inh -58.7 (no result: ATXN viability)
N/C(=N\OC(=O)c1cc([N+](=O)[O-])ccc1Cl)c1cccnc1	IL1B secr inh -101, ATXN viability inconclusive

High-throughput results (PubChem)
